Over roughly 68,000 sequences, “fluorescence intensity (a.u.)” has its median near 9,100; the highest 2% begin near 16,000. The full list was thinned out, with the highest values kept by preference.

OsWRKY34, sequence (Q0JBA9 entry or part of it): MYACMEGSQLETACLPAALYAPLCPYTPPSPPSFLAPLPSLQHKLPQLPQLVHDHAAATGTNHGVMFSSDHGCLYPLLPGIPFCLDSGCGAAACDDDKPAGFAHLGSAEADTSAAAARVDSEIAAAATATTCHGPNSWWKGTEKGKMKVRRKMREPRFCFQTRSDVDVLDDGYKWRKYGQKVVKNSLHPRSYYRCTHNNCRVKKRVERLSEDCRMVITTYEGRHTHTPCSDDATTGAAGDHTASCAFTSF

The experiment deals with OsWRKY34 (Oryza sativa, UniProt Q0JBA9 1-250). The experiment in a line: protein-binding microarray (RPBM); PBS, 2% BSA, 51.3 ng/ul salmon testes DNA, 50 uM zinc acetate, 200 nM TF, 25 C, 1 h; high values mean tight binding. To be noted: protein: recombinant; tags: N-terminal polyhistidine and DsRed monomer fusion (pET32a); label: CyDye5-dUTP incorporated in the synthesized complementary strand; 3' TTTTT single-stranded linker to array surface; dsDNA, one strand shown. A digest of the protocol:
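An Axon 4000B scanner gave the binding signal as per-feature fluorescence intensity in arbitrary units. This followed washing of a custom Agilent array that had been incubated for 1 h at 25 °C with 200 nM protein in PBS, 2% BSA, salmon testes DNA and 50 µM zinc acetate. The proteins were transcription factors fused at the N-terminus to polyhistidine and DsRed, expressed in E. coli BL21-CodonPlus and purified on Ni–NTA.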
For the sequence “ACCCAATCTCAATTTGCCCTGTTGCCAACCCTAGTGATGACGGAGTCACCTAGTGCAG”, the binding signal is 8520 fluorescence intensity (a.u.).
For “TCCGTTTTGCCGTTGGGCTAGCTTAGCTTGTTTTTTTTTTCGGAGTCACCTAGTGCAG”, the binding signal was 12000 fluorescence intensity (a.u.).
The figure for “ATCCCGTTGCGTCCCATTTTCCTCGCCCTCGTCGCTAGTTCGGAGTCACCTAGTGCAG” is 11200 fluorescence intensity (a.u.); for “ACATCCCCGACCCGCCCCGCCTCACCGGTCATTCGCAGCCCGGAGTCACCTAGTGCAG” it is 9440 fluorescence intensity (a.u.).
The figure for “AGCCACCACAGCCATCGCCCGTTCTTCCCGCCGGCCTATCCGGAGTCACCTAGTGCAG” is 9990 fluorescence intensity (a.u.); for “GCCGCTCACAGCCGTCTTCGCTTGCCCGCCGCCATCGCCACGGAGTCACCTAGTGCAG” it is 17500 fluorescence intensity (a.u.); for “CCGCCGCTCCACCGTCTCAGCCATCGCCACCGCCCGCAGCCGGAGTCACCTAGTGCAG” it is 8400 fluorescence intensity (a.u.).
The same measure for “CACCGCCGCAGCCCAAGCCCACCACCACCACCGCCGCCGCCGGAGTCACCTAGTGCAG”: 9060 fluorescence intensity (a.u.).
As to “ACAGCTTGCCGCCACCACCACACCACGCCGCTCGCCGCCCCGGAGTCACCTAGTGCAG”, the binding signal is 8950 fluorescence intensity (a.u.).
The same measure for “TGTCAGCCTCGTCCGGCTTCATCCCGTTGCGTCCCATTTTCGGAGTCACCTAGTGCAG”: 17600 fluorescence intensity (a.u.); for “CAGCCCGCCGCCCCGCCCCGCCCCGCCGCAGGTCATTGACCGGAGTCACCTAGTGCAG”: 16400 fluorescence intensity (a.u.); for “GGCTTCATCACAGCATCCATCGCCGCCGGCCACCACCACCCGGAGTCACCTAGTGCAG”: 12700 fluorescence intensity (a.u.).
Regarding “GGCTTCCCGTTGCGCGCGCGTCCCATCCTCGCCGGCGCTTCGGAGTCACCTAGTGCAG”, the binding signal is 8470 fluorescence intensity (a.u.).
“CCGCCATCGCCGCCGCCATCCGTTGACCATGGCTTCAGCCCGGAGTCACCTAGTGCAG”: the binding signal is 18900 fluorescence intensity (a.u.).
The figure for “ATCTTTTCCGCTGTTGCTGCTCCTCCTTTCTCGCTCTCGCCGGAGTCACCTAGTGCAG” is 9750 fluorescence intensity (a.u.).
The figure for “AGGTTCTATGACAGTATTGCACCCGGTTTTGTCAGCTGACCGGAGTCACCTAGTGCAG” is 8600 fluorescence intensity (a.u.); for “CTCCCGTGTCCCATTTAAAACCTTCTTCTTCTTCTTCGCTCGGAGTCACCTAGTGCAG” it is 8650 fluorescence intensity (a.u.); for “CGCCACCACTGCTGCCATCGTCAACATCCTATATGATTTTCGGAGTCACCTAGTGCAG” it is 13400 fluorescence intensity (a.u.).
Consider “CTGTTCCATTTCTCCTTGTTGCATCAGTAACTCCAAACCACGGAGTCACCTAGTGCAG”, for which the binding signal is 12200 fluorescence intensity (a.u.).
The same measure for “GGCGGGGTTGGGGCGGCAGGCGGCTGTGAGGTTCTTGATTCGGAGTCACCTAGTGCAG”: 16100 fluorescence intensity (a.u.).
The same measure for “ATTCAGTGGATCCTGCTGCTCAAACTTTGCTGACTGAATTCGGAGTCACCTAGTGCAG”: 8820 fluorescence intensity (a.u.).
The figure for “GGTTTCCGTGGTGGGCCGGTTTGGGCTTTTCTTTTTTACACGGAGTCACCTAGTGCAG” is 18500 fluorescence intensity (a.u.).
With “TTGCTTGTGTTGGGCCGTAGGGTTTTTGTTTTTTTTTTTGCGGAGTCACCTAGTGCAG”, the binding signal was 8410 fluorescence intensity (a.u.).
The figure for “CTCATGTTTGACCATTCGTCTTATTTAAAAACTTTTGTGACGGAGTCACCTAGTGCAG” is 8180 fluorescence intensity (a.u.).
The same measure for “TTCCTTCTTCCTTCTTTTTTTCTCTCTTCTCCTTTTTTTTCGGAGTCACCTAGTGCAG”: 10300 fluorescence intensity (a.u.); for “CCGTTTCCTTTGCTGGTTGTGTTTTGTGCTTGCATTCATGCGGAGTCACCTAGTGCAG”: 12400 fluorescence intensity (a.u.).
The figure for “AAACGCTATTGACTTTTTTTATAAATGTATGACCATTCGTCGGAGTCACCTAGTGCAG” is 10400 fluorescence intensity (a.u.).
Consider “TCAAAATGTTCGACACCGTTGACTTTTTAACACATGTTTGCGGAGTCACCTAGTGCAG”, for which the binding signal was 14400 fluorescence intensity (a.u.).
The figure for “AATTCATTTGTCTTGGTACGCTGTTGGGGCGTAATAGGGGCGGAGTCACCTAGTGCAG” is 13200 fluorescence intensity (a.u.); for “ACTAGGGTTCTCTTCTCACTCCATCGCTAGCGGCGGCTCACGGAGTCACCTAGTGCAG” it is 8340 fluorescence intensity (a.u.).
The figure for “TTGTTTCTGTTCATTTTTCTCTATAGTACTTGCTAGGTGACGGAGTCACCTAGTGCAG” is 11500 fluorescence intensity (a.u.); for “TATCTTTTTCTTTTTGGAGGTTTCGTTTTCTCTTGGTCAACGGAGTCACCTAGTGCAG” it is 10400 fluorescence intensity (a.u.).
The same measure for “TTTTTTGGTTGTTGATATGATGTTCTTTTTTCCTCATTCTCGGAGTCACCTAGTGCAG”: 8990 fluorescence intensity (a.u.).
On to “ATATATATATATATATATATAGACGTATTCCTGTATCCGCCGGAGTCACCTAGTGCAG”, for which the binding signal was 21000 fluorescence intensity (a.u.).
The same measure for “AGGTCTTTTTCACGTCGCAACCATGGCTTCAAATTTTGCTCGGAGTCACCTAGTGCAG”: 11900 fluorescence intensity (a.u.).
With “GATTGAGTGTGCCCGTGTGAGATAGAATCTTTTTGCCCTTCGGAGTCACCTAGTGCAG”, the binding signal is 8930 fluorescence intensity (a.u.).
In the case of “TTGGTGCTGTTGGTGCGTGGGTGGTGGTATAATTTTCTTTCGGAGTCACCTAGTGCAG”, the binding signal is 11900 fluorescence intensity (a.u.).
The same measure for “GCTGCGCACCTAATGCTACTGTTTTGTTAGTATTTATTTACGGAGTCACCTAGTGCAG”: 8460 fluorescence intensity (a.u.); for “GAGCTTGGGGTTGTGTATGGTGGTGGTGGTGTGGTAGCTACGGAGTCACCTAGTGCAG”: 33200 fluorescence intensity (a.u.); for “TTGTCGTGTCACCTCCATTCTCACCCAACTTCCTTACCTACGGAGTCACCTAGTGCAG”: 13300 fluorescence intensity (a.u.).
On to “GATCTGACCGGATTTTGCGGTGGGGTTTTCTTTTTTGGGTCGGAGTCACCTAGTGCAG”, for which the binding signal is 12200 fluorescence intensity (a.u.).
The figure for “CAAAAACACTCCACATATTTTTCCTTTTAGTTACGTAATTCGGAGTCACCTAGTGCAG” is 9500 fluorescence intensity (a.u.); for “AGCCTACCAGCTGCACCGCAAATGCCGTGTACTGCTTTCTCGGAGTCACCTAGTGCAG” it is 8340 fluorescence intensity (a.u.).
The figure for “GAGAACCTAATTGTGAGGCTCCTAGTTACACGACAAATCACGGAGTCACCTAGTGCAG” is 56300 fluorescence intensity (a.u.); for “CTCCGCATCCCTCTCGCTCCTACCTTACCCCTCGCCGCCACGGAGTCACCTAGTGCAG” it is 10200 fluorescence intensity (a.u.); for “GCGGCTTCTTCTCGGGGTGGATTTGGTGGTGGTTTTTTTTCGGAGTCACCTAGTGCAG” it is 21500 fluorescence intensity (a.u.).
In the case of “CTCCTTTTGCGCTGCTTCTCCTCGCCGCCACCGTGTAGCGCGGAGTCACCTAGTGCAG”, the binding signal was 8230 fluorescence intensity (a.u.).
The same measure for “TAATGGGATGGGTGAAAAGTTATTGTTTTTGGTAGGCCTTCGGAGTCACCTAGTGCAG”: 9640 fluorescence intensity (a.u.); for “TTTTTAGGGTGTGGGTATTAGTTGGAAAATACAATAAATGCGGAGTCACCTAGTGCAG”: 9530 fluorescence intensity (a.u.).
The same measure for “CCCCTGTTTCTCGGTTCTTTCGCTCGCCTTCTAGGCCCAACGGAGTCACCTAGTGCAG”: 11400 fluorescence intensity (a.u.).
The same measure for “TTTTGCCCTTTTTCTCTCGCCAGCTCGGACCCGTCGTGACCGGAGTCACCTAGTGCAG”: 8730 fluorescence intensity (a.u.); for “TGCGCCATCTTTTGTCGTCCCGAGGGGATGGGCGGGGTTGCGGAGTCACCTAGTGCAG”: 16400 fluorescence intensity (a.u.); for “TTAGCAAAAACATATCCTTTCTTGCCACACTACTAAGCCACGGAGTCACCTAGTGCAG”: 8160 fluorescence intensity (a.u.).
With “ATATATCCATGCGAACTTCGCTCCAATAGTGAATTTTATCCGGAGTCACCTAGTGCAG”, the binding signal is 8900 fluorescence intensity (a.u.).
The figure for “GCAACTGCACATGTGCTTATTTAGTTTCTGCATTGGTCAACGGAGTCACCTAGTGCAG” is 12200 fluorescence intensity (a.u.); for “TGACCACCATTGCTGCTTCTGCTTCTTCTTGTATGTATACCGGAGTCACCTAGTGCAG” it is 17200 fluorescence intensity (a.u.).
